Results from PubChem BioAssay AID504329 (Southern Research Specialized Biocontainment Screening …, 2011).
Hit rate of the full screen: of about 340,000 compounds, about 1,000 (0.29%) were called active. No stated cut-off is given here; in the data, inconclusive means inhibition above about 27% without an active follow-up result; inactive means below that. Only a sample is shown. Results with a measured potency or affinity are listed apart.

experiment: H1N1 influenza NS1A inhibitors, functional cell based assay (AID 504329); settings: percent inhibition, at 12.5 µM, active compounds read high

| Structure (SMILES) | inhibition |
| --- | --- |
| Fc1ccc(Oc2nccc(-c3ccc(Cl)cc3)n2)cc1 | -2.98% (inactive) |
| CCN(C[C@H]1N[C@@](CC)(C(=O)OC)[C@H]2C(=O)N(Cc3ccccc3)C(=O)[C@@H]12)C(=O)C1CCCCC1 | -2.32% (inactive) |
| O=C(NNC(=O)c1ccccc1Br)c1ccc2nc[nH]c2c1 | 22.1% (inactive) |
| CCOC(=O)C1(CC)NC(c2ccc(N(C)C)cc2)C2C(=O)N(C)C(=O)C21 (stereo unspecified) | 9.29% (inactive) |
| CCOc1ccc2c(c1)-c1c(ssc1=S)C(C)(C)N2C(=O)c1ccco1 | 1.84% (inactive) |
| COc1ccc2c(c1)-c1c(ssc1=S)C(C)(C)N2S(=O)(=O)c1ccc(C)cc1 | 17.8% (inactive) |
| CCN(CC(=O)Nc1c(F)cccc1F)C(=O)CSc1ccccc1 | -8.64% (inactive) |
| COc1ccc(/C=N/Nc2cc(N3CCOCC3)ncn2)c(OC)c1 | -0.39% (inactive) |
| Clc1ccccc1/C=N/Nc1cc(N2CCOCC2)ncn1 | 17.6% (inactive) |
| COc1cccc(/C=N/Nc2c(Cl)cncc2Cl)c1O | 1.36% (inactive) |
| COc1ccc(/C=N/Nc2cc(OC)ncn2)cc1 | 3.33% (inactive) |
| Oc1ccccc1/C=N/Nc1cccc2cccnc12 | -0.48% (inactive) |
| Oc1ccccc1/C=N/Nc1ccnc(SCc2ccccc2)n1 | -3.79% (inactive) |
| COc1cccc(/C=N/Nc2cc(Cl)nc(C)n2)c1O | -12.7% (inactive) |
| COc1cc(N/N=C/c2ccc(N(C)C)cc2)ncn1 | -5.63% (inactive) |
| CCN(C(=O)COC(=O)Cc1c[nH]c2ccccc12)C1CCS(=O)(=O)C1 (stereo unspecified) | 2.01% (inactive) |
| Cc1ccc(NC(=O)CSc2nc3ccccc3c(=O)[nH]2)cc1[N+](=O)[O-] | 5.04% (inactive) |
| COc1ccccc1NC(=O)NNC(=O)CCc1ccccc1 | -10.3% (inactive) |
| COc1ccc(NC(=S)N(CCCN2CCOCC2)Cc2cn(C)c3ccccc23)cc1OC | 2.8% (inactive) |
| COc1ccc(OCc2nnc(SCc3ccc(C(=O)O)cc3)o2)cc1 | 5.27% (inactive) |
| O=C(NC1CCCC1)C(c1ccc(F)cc1)N(C(=O)c1csnn1)c1ccccc1F (stereo unspecified) | -6.01% (inactive) |
| Cn1cc(CN2CCC(n3nccc3NC(=O)CCCc3ccccc3)CC2)cn1 | -14% (inactive) |
| COc1ccc(-c2cc(C(=O)NCCN3CCOCC3)c3ccccc3n2)cc1OC | 23% (inactive) |

| Structure (SMILES) | inhibition |
| --- | --- |
| O=C(CSc1nnc(Nc2ccccc2)s1)Nc1cccc(S(=O)(=O)N2CCCCC2)c1 | -4.99% (inactive) |
| CS(=O)(=O)Nc1ccccc1C(=O)OCC(=O)N1CCC(c2ccccc2)=N1 | -6.95% (inactive) |
| O=C(CCS(=O)(=O)c1ccccc1)Nc1nc(-c2ccc(F)cc2)cs1 | -4.12% (inactive) |
| O=C(CCS(=O)(=O)c1ccccc1)Nc1nc(-c2cccs2)cs1 | -56.6% (inactive) |
| Cc1ccc(S(=O)(=O)CCC(=O)Nc2nc(-c3ccccn3)cs2)cc1 | 7.88% (inactive) |
| O=C(CCS(=O)(=O)c1ccc(F)cc1)Nc1nc(-c2ccncc2)cs1 | -5.43% (inactive) |
| CC(C)Oc1ccc(S(=O)(=O)N2CCCCC2)cc1NC(=O)CN1C(=O)NC(C)(C2CC2)C1=O (stereo unspecified) | -3.52% (inactive) |
| O=C(C1CCN(S(=O)(=O)c2ccccc2)CC1)N1CCCCCC1 | 12.9% (inactive) |
| CC(C)(C)C(=O)CSc1nc2ncc(Br)cc2[nH]1 | 0.51% (inactive) |
| Cc1cccc(-n2cnc(C(=O)N/N=C/c3ccccc3)c2)n1 | -4.63% (inactive) |
| COC(=O)c1ccc(NC(=O)c2cn(-c3cccc(C)n3)cn2)cc1 | -7.7% (inactive) |
| C/C(=N/NC(=O)c1cn(-c2cccc(C)n2)cn1)c1ccc(C)cc1 | 3.85% (inactive) |
| Cc1ccc(NC(=O)c2cn(-c3cccc(C)n3)cn2)cc1 | -6.72% (inactive) |
| COc1ccc(OC)c(NC(=O)COC(=O)[C@H](Cc2ccccc2)NC(=O)c2ccco2)c1 | -3.78% (inactive) |
| O=C(c1ccc(Cn2c(=S)[nH]c3ccc(N4CCOCC4)cc3c2=O)cc1)N1CCN(c2ccc(F)cc2)CC1 | -6.32% (inactive) |
| COc1cc(CN(C)C)cc(C=O)c1O | 1.87% (inactive) |
| Nc1nc2cc(Br)ccc2o1 | -24.5% (inactive) |
| COc1cc(C(C)=O)ccc1OCC(=O)Nc1cc(Cl)ccc1-n1cncn1 | -5.4% (inactive) |
| O=C(NCC(=O)N(c1ccc(F)cc1)C(C(=O)NC1CCCC1)c1cccnc1)c1cccs1 (stereo unspecified) | -7.6% (inactive) |
| O=C(CN1C(=O)c2cccnc2Oc2ccc(Cl)cc21)N1CCCC1 | -12.6% (inactive) |
| O=C1c2ccccc2CN1CCNS(=O)(=O)c1ccc2ccccc2c1 | 0.05% (inactive) |
| CCN(Cc1nc2cc(Cl)ccc2c(=O)[nH]1)C(=O)c1cc2c(s1)CCCCC2 | -9.24% (inactive) |
| CC1(C(=O)NCc2cc(F)cc(C(F)(F)F)c2)C=CC2(CCCCC2)N1C(=O)c1ccccc1 (stereo unspecified) | -9.29% (inactive) |

| Structure (SMILES) | inhibition |
| --- | --- |
| CS(=O)(=O)N(CC(=O)NCC1CCCO1)Cc1ccc(Cl)cc1 (stereo unspecified) | -3.33% (inactive) |
| O=C(NNc1c2ccccc2nc2ccccc12)c1ccccc1Cl | -1.62% (inactive) |
| O=C(NNc1c2ccccc2nc2ccccc12)c1ccccc1O | -2.01% (inactive) |
| Cc1cccc(C)c1NC(=O)CN(C)C(=O)C(c1ccccc1)c1ccccc1 | -4.5% (inactive) |
| COc1ccc(COC(=O)CCS(=O)(=O)c2ccc(C)cc2)cc1F | -5.19% (inactive) |
| CN(C)CCNc1ccc(CO)c2sc3ccc(O)cc3c(=O)c12 | 21.9% (inactive) |
| CCN(CC)CCCNc1ccc2ncn3c4ccc(O)cc4c(=O)c1c23 | 18.1% (inactive) |
| CCN(CC)CCNc1ccc(CO)c2sc3ccccc3c(=O)c12 | -1.15% (inactive) |
| CN(C)CCNc1ccc(CO)c2oc3ccc(O)cc3c(=O)c12 | 2.86% (inactive) |
| CCOC(=O)N1CCN(C(=O)CN(C)S(=O)(=O)c2ccc3c(c2)c(=O)n(C)c(=O)n3C)CC1 | 1.25% (inactive) |
| CCn1nc(C)c(/C=N\NC(=O)c2cccc(OC)c2)c1C | -6.26% (inactive) |
| O=C(Nc1cccnc1)C1CCN(S(=O)(=O)c2cccc3nonc23)CC1 | 7.53% (inactive) |
| CCOc1cc(/C=C2\SC(=S)N(Nc3ccccc3)C2=O)ccc1O | -19.7% (inactive) |
| COc1cc(/C=C2\SC(=S)N(Nc3ccccc3)C2=O)ccc1O | 16.4% (inactive) |
| N#CC1=C2SCCN2C(=O)C(C#N)C12CCCCC2 (stereo unspecified) | -0.17% (inactive) |
| Cc1cc(C)c2oc(=O)cc(CN3CCN(Cc4ccccc4)CC3)c2c1 | 0.54% (inactive) |
| COc1cccc(-n2c(SCC(=O)NCc3cccs3)nc3ccccc3c2=O)c1 | 0.54% (inactive) |
| O=C(c1ccc(F)cc1)N1CCC(C(=O)N2CCN(S(=O)(=O)c3cccc(Cl)c3)CC2)CC1 | -5.53% (inactive) |
| CCOCCc1nnc(NC(=O)CN2C(=O)c3ccccc3C2=O)s1 | -7.03% (inactive) |
| CN1CCN(C2=C(Cl)C(=O)C(c3cnc(N4CCCCC4)s3)=C(Cl)C2=O)CC1 | 18.9% (inactive) |
| CN(C)c1ncc(C2=C(Cl)C(=O)C(N3CCCC3)=C(Cl)C2=O)s1 | 8.59% (inactive) |
| CN1CC(C(=O)c2ccc(Cl)cc2)C(c2ccccc2)C1 (stereo unspecified) | -3.51% (inactive) |
| COc1ccc(C(=O)C2CN(C)CC2c2ccc(Cl)cc2)cc1 (stereo unspecified) | -2.24% (inactive) |

| Structure (SMILES) | inhibition |
| --- | --- |
| O=[N+]([O-])c1ccc2nc(N3CCCC3)sc2c1 | -13.2% (inactive) |
| COc1cc(Cl)c(C)cc1N1C(=O)CN(Cc2ccccc2)C1=S | -3.41% (inactive) |
| O=C(COc1cc(F)ccc1[N+](=O)[O-])Nc1ccc(N2CCOCC2)cc1 | 6.79% (inactive) |
| Cc1ccc(S(=O)(=O)N2CC(O)C[C@H]2C(=O)OCC(=O)N2CCN(c3ccc(F)cc3)CC2)cc1C (stereo partly specified) | -4.2% (inactive) |
| CN1CCN(c2ccc(NC(=O)COc3ccccc3[N+](=O)[O-])cc2)CC1 | 0.13% (inactive) |
| CC(=O)Nc1ccc(NC(=O)COC(=O)C2CCCCC2)cc1 | -9.9% (inactive) |
| NS(=O)(=O)c1ccc(NC(=O)COC(=O)C2CCCCC2)cc1 | -11.2% (inactive) |
| COc1ccc(NC(=O)CNCCC2=CCCCC2)cc1 | -5.53% (inactive) |
| Cc1ccc(S(=O)(=O)N2CC(O)C[C@H]2C(=O)OCC(=O)Nc2ccc(N3CCOCC3)cc2)cc1C (stereo partly specified) | -8.01% (inactive) |
| O=C(CNCCC1=CCCCC1)Nc1ccccc1N1CCCCCC1 | -4.99% (inactive) |
| COCc1cc(=O)[nH]c(SCC(=O)N2CCOCC2)n1 | -7.79% (inactive) |
| CC(=O)NC(CC(=O)OCC(=O)N1CCN(S(=O)(=O)c2ccc(Cl)cc2)CC1)c1ccccc1 (stereo unspecified) | -16.1% (inactive) |
| COCCN(C(=O)CSc1nnc(-c2ccncc2)n1C)c1c(N)n(CC(C)C)c(=O)[nH]c1=O | -15.9% (inactive) |
| CCSc1oc(-c2ccco2)nc1S(=O)(=O)c1ccc(F)cc1 | 5.79% (inactive) |
| c1ccc(COc2ccccc2CNC2CCCC2)cc1 | 0.14% (inactive) |
| O=C(/C=C/c1ccc(Cl)cc1)NCCCN1CCOCC1 | -7.22% (inactive) |
| CCC(Sc1nc2cc(OC)c(OC)cc2c(=O)n1CCc1ccc(OC)c(OC)c1)C(=O)NCCOC (stereo unspecified) | 7.7% (inactive) |
| COc1ccc(Cn2c(CCC(=O)NCc3ccco3)nc3cccnc32)cc1 | 0.67% (inactive) |
| CCc1nnc(NC(=O)c2cc(-c3ccncc3)nc3ccccc23)s1 | -12.1% (inactive) |
| Cc1ccc(N(C(=O)c2csnn2)C(C(=O)NC(C)(C)C)c2cccnc2)cc1 (stereo unspecified) | -8.33% (inactive) |
| CC1CN(c2ccc([N+](=O)[O-])c(NCCOc3ccc(Cl)cc3)c2)CC(C)N1 (stereo unspecified) | 20.5% (inactive) |
| CC1CN(c2ccc([N+](=O)[O-])c(NCCOc3ccccc3)c2)CCN1 (stereo unspecified) | 4.39% (inactive) |
